Among all 310,000 compounds or so, about 14,000 (4.5%) showed an effect of 50% or more. Effects have a minus sign here. Many of the other results were omitted from the sample, so strong results are more common in it than they were.
Biological target: human ether-à-go-go-related gene (hERG) potassium channel (human, UniProt Q12809)
Assay: primary screen, population patch clamp on CHO cells stably expressing hERG; higher = less effect of the substance
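Also: peak tail current of the secondary pulse compared with the same well before compound.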

Sequence of human ether-à-go-go-related gene (hERG) potassium channel (Q12809 whole entry, looked up): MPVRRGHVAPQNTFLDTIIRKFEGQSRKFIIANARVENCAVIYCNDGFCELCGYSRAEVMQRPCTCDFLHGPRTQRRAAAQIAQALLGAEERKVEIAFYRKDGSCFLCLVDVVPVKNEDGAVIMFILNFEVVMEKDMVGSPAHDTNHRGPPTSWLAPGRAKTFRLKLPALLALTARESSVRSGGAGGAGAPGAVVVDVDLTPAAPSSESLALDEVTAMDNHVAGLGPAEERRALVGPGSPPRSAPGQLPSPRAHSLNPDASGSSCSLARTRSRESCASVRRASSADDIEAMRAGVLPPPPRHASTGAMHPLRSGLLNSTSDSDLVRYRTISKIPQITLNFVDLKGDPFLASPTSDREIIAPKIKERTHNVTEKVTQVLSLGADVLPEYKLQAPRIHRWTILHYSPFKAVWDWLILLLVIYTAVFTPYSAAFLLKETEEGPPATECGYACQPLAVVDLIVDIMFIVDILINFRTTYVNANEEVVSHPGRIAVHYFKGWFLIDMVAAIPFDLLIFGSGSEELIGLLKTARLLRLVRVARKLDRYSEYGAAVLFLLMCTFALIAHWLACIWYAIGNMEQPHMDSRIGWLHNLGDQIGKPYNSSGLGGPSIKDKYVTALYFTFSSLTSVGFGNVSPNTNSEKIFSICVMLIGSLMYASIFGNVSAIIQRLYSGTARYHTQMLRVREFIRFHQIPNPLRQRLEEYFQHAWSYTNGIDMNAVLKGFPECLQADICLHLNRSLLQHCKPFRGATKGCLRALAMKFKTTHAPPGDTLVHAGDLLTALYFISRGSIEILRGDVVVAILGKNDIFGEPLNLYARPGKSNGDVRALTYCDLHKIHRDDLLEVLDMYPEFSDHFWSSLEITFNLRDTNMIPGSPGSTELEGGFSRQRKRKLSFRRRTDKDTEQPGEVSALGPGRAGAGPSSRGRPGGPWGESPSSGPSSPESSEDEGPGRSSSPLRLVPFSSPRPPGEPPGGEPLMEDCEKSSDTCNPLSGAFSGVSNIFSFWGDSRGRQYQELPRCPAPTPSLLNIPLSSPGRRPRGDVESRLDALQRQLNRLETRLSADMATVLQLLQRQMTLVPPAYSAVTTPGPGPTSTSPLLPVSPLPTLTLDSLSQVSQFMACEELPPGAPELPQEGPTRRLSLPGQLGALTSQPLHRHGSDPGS

In order of rising “hERG current change (%, negative = inhibition) at 10uM” value:
1. CCN(CC)Cc1c(C(=O)N/N=C(\C)c2ccncc2)nnn1-c1nonc1N  -80.3%
2. O=c1[nH]c2ccccc2cc1CN(CC1CCCO1)S(=O)(=O)c1ccc(Cl)cc1 (stereo not shown)  -75.1%
3. Cc1ccccc1OCC(O)Cn1c(=N)n(Cc2ccccc2)c2ccccc21.Cl (stereo not shown)  -73%
4. C/C(=N/NC(=O)C(O)(c1ccccc1)c1ccccc1)c1ccc([N+](=O)[O-])o1  -71.6%
5. COc1ccccc1OCC(O)Cn1c(=N)n(Cc2ccccc2)c2ccccc21.Cl (stereo not shown)  -71%
6. C=CCn1c(=N)n(CC(O)COc2ccccc2OC)c2ccccc21.Cl (stereo not shown)  -67%
7. Cc1ccc(CNC(=O)CCC2CCCN(Cc3cccc4cccnc34)C2)o1 (stereo not shown)  -66%
8. CCCN(CCC)Cc1c(C(=O)N/N=C/c2ccncc2)nnn1-c1nonc1N  -64.1%
9. c1ccc(SCc2cn(C[C@H]3CC[C@@H]([C@@H]4CC[C@H](Cn5cc(CSc6ccccc6)nn5)O4)O3)nn2)cc1  -62.1%
10. c1c(CC2CCCC2)nnn1C[C@H]1CC[C@@H]([C@@H]2CC[C@H](Cn3cc(CC4CCCC4)nn3)O2)O1  -57.6%
11. O=c1[nH]c2ccccc2cc1CN(Cc1cccnc1)S(=O)(=O)c1ccc(Cl)cc1  -56.2%
12. CCN(CC)Cc1c(C(=O)N/N=C/c2ccncc2)nnn1-c1nonc1N  -55.9%
13. CCCCc1cn(C[C@H]2CC[C@@H]([C@@H]3CC[C@H](Cn4cc(CCCC)nn4)O3)O2)nn1  -54.9%
14. CCOc1cccc(-c2c(C(=O)N/N=C/c3cccnc3)nnn2-c2nonc2N)c1  -54%
15. Cc1ccc(CNC(=O)CCC2CCCN(Cc3ccc4cccc(F)c4n3)C2)o1 (stereo not shown)  -52.1%
16. CC(=O)Nc1ccc(S(=O)(=O)N2CCC(N(C)CCC(C)C)CC2)cc1.Cl  -46.8%
17. Br.C=CCn1c(=N)n(CC(=O)c2ccc(OC)cc2)c2ccccc21  -43.7%
18. COc1ccc(CNC(=O)C(c2ccc(C)o2)N(C(=O)c2csnn2)c2ccc(C(C)C)cc2)cc1 (stereo not shown)  -42.9%
19. c1ccc(CCc2cn(C[C@H]3CC[C@@H]([C@@H]4CC[C@H](Cn5cc(CCc6ccccc6)nn5)O4)O3)nn2)cc1  -38.2%
20. CC(C)c1csc(CN2CCCC(CCC(=O)NCc3ccccc3F)C2)n1 (stereo not shown)  -34.3%
21. ClCCCc1cn(C[C@H]2CC[C@@H]([C@@H]3CC[C@H](Cn4cc(CCCCl)nn4)O3)O2)nn1  -33.6%
22. COc1ccc(CNC(=O)CC2C(=O)NCCN2C2Cc3ccccc3C2)cc1 (stereo not shown)  -28.5%
23. CCN1CCN(C(=O)c2cc(-c3cccnc3)nc3ccc(Br)cc23)CC1  -28.5%
24. CCOC(=O)N/N=C(/C)c1ccc([N+](=O)[O-])o1  -25.4%
25. O=C1c2ccccc2C(=O)N1CCCc1cn(C[C@H]2CC[C@@H]([C@@H]3CC[C@H](Cn4cc(CCCN5C(=O)c6ccccc6C5=O)nn4)O3)O2)nn1  -23.8%
26. C=CCn1c(=N)n(CC(O)c2ccco2)c2ccccc21.Cl (stereo not shown)  -23.1%
27. Cc1ccc(CNC(=O)CCC2CCCN(Cc3cccc4ncccc34)C2)o1 (stereo not shown)  -22.4%
28. Cc1ccc(S(=O)(=O)N(Cc2cccnc2)Cc2cc3ccccc3[nH]c2=O)cc1  -19.5%
29. COc1ccc(S(=O)(=O)N(Cc2cccnc2)Cc2cc3ccccc3[nH]c2=O)cc1  -18.6%
30. Cc1ccc(/C=N/NC(=O)CSc2nc3ccccc3n2C)s1  -17.4%
31. c1csc(C2Nc3cccc4cccc(c34)N2)c1  -17.2%
32. Cc1ccc(CNC(=O)CCC2CCCN(Cc3c(C)nn(C(C)C)c3C)C2)o1 (stereo not shown)  -16.6%
33. CCCN(CCC)Cc1c(C(=O)N/N=C/c2ccc(Br)cc2)nnn1-c1nonc1N  -15.3%
34. CCCN(CCC)Cc1c(C(=O)N/N=C/c2ccsc2)nnn1-c1nonc1N  -14.6%
35. Cc1cc(C)n(CC(=O)N2CCCC(N3CCN(Cc4ccc5c(c4)OCO5)CC3)C2)n1 (stereo not shown)  -14.2%
36. COc1ccccc1/C=N/NC(=O)c1ccc(Cn2nc([N+](=O)[O-])cc2C)cc1  -12.7%
37. c1ccc(Cn2cc(CSc3ccccc3)nn2)cc1  -11%
38. CCN(CC)Cc1c(C(=O)N/N=C/c2cccnc2)nnn1-c1nonc1N  -10.9%
39. O=c1[nH]c2ccccc2cc1CN(CC1CCCO1)S(=O)(=O)c1ccccc1 (stereo not shown)  -10.3%
40. CCOc1cccc(-c2c(C(=O)N/N=C/c3ccncc3)nnn2-c2nonc2N)c1  -9.65%
41. COc1cc2cc(C(=O)N3CCOCC3)cc(-c3ccc(C)cc3)c2cc1OC  -8.61%
42. Cc1c(N2C(=O)/C(=C\C3CC=CCC3)SC2=S)c(=O)n(-c2ccccc2)n1C (stereo not shown)  -6.68%
43. Cc1noc(C)c1COC(=O)Cc1ccc(Cl)cc1  -5.13%
44. CCC(=O)Nc1cccc(C(=O)/C=C/c2cccs2)c1  -3.34%
45. C/C(=N\NC(=O)C(O)(c1ccccc1)c1ccccc1)c1ccc(C)o1  -2.62%
46. O=C(NCCCN1CCCC1=O)c1ccc(OC(F)(F)F)cc1  -0.372%
47. FC(F)(F)c1nc(SCc2ccc(Cl)cc2Cl)n[nH]1  -0.342%
48. Cc1nn(C(C)C)c(C)c1CN1CCCC(CCC(=O)NCc2ccccc2F)C1 (stereo not shown)  0.286%
49. O=C(NN=C1C2CC3CC(C2)CC1C3)c1cccc(S(=O)(=O)N2CCOCC2)c1  0.586%
50. CCCc1c(C(=O)N/N=C(/C)c2ccncc2)nnn1-c1nonc1N  0.629%
51. CC(=O)OCC1OC(OCc2cn(C[C@H]3CC[C@@H]([C@@H]4CC[C@H](Cn5cc(COC6OC(COC(C)=O)C(OC(C)=O)C(OC(C)=O)C6OC(C)=O)nn5)O4)O3)nn2)C(OC(C)=O)C(OC(C)=O)C1OC(C)=O (stereo partly shown)  0.857%
52. CC(=O)NC(C)c1cc(Cl)c2ccccc2c1O (stereo not shown)  1.04%
53. O=C(Nc1ccccc1)OCCOc1cccc(Br)c1  1.49%
54. CN(C)C(=O)c1ccc(NC(=O)c2ccccc2Sc2ccccc2C#N)cc1  1.57%
55. OCCCc1cn(CC2CCCCC2)nn1  2.61%
56. Cc1ccccc1OCC(O)Cn1c2ccccc2c2ccccc21 (stereo not shown)  2.67%
57. O=C(NCCc1ccccn1)c1ccc(OC2CCN(Cc3ccccn3)CC2)cc1  2.88%
58. CC1c2[nH]c3ccccc3c2CCN1S(C)(=O)=O (stereo not shown)  3.54%
59. CN(C)Cc1c(C(=O)N/N=C/c2ccncc2)nnn1-c1nonc1N  3.67%
60. Cc1nn(C2CCS(=O)(=O)C2)c(Cl)c1/C=C/C(=O)OCC(=O)c1cc(C)n(-c2ccc(F)cc2)c1C (stereo not shown)  4.11%
61. COc1ccccc1C1C(C(=O)c2sc(C)nc2C)=C(O)C(=O)N1CCN1CCOCC1 (stereo not shown)  4.26%
62. COC(=O)C1=C(C)NC2=C(C(=O)c3ccccc32)C1c1cccc(OC)c1 (stereo not shown)  4.97%
63. C=C1C(C(=O)N2CCOCC2)C1C(=O)N1CCOCC1 (stereo not shown)  5.16%
64. Cc1ccccc1OCC(O)Cn1nnc2ccccc21 (stereo not shown)  5.21%
65. COc1ccc(Cc2nc3ccc(C(=O)NCCSC)cc3o2)cc1  6.36%
66. COCc1c(C(=O)N/N=C(\C)c2ccncc2)nnn1-c1nonc1N  7.11%
67. Cc1nc(SCC(=O)NC2CCCC2)[nH]c(=O)c1Cc1ccccc1  7.93%
68. O=C(NN1C(=O)C2C3C=CC([C@H]4CC34)[C@@H]2C1=O)c1ccc(Br)cc1 (stereo partly shown)  8.18%
69. O=C(c1ccc(-n2c(SCc3cc(F)ccc3F)nc3ccccc3c2=O)cc1)N1CCOCC1  8.7%
70. CCOc1ccc(-c2c(C(=O)N/N=C/c3cccnc3)nnn2-c2nonc2N)cc1  9.94%
71. COC(=O)CSC1=C(C#N)C(c2cccc(F)c2)CC(=O)N1 (stereo not shown)  9.97%
72. Cc1ccc(S(=O)(=O)N(Cc2cc3ccccc3[nH]c2=O)CC2CCCO2)cc1 (stereo not shown)  10.5%
73. O=C(Nc1ncc(Cc2cccc(Cl)c2)s1)c1ccc([N+](=O)[O-])cc1  10.6%
74. COc1ccccc1OCC(O)CO (stereo not shown)  12.4%
75. Cc1ccccc1OCCCCN1CCCCC1  12.6%
76. CCc1c(C(=O)Nc2cc(C)cc(C)c2)[nH]c(C)c1C(C)=O  12.7%
77. COc1ccc(/C=N/NC(=O)CNc2ccc(Br)cc2)c(C(=O)O)c1OC  13.9%
78. CC(=O)Oc1ccc(-c2cc3c(OC(C)=O)cc(OC(C)=O)cc3oc2=O)cc1  14.1%
79. O=S(=O)(NCC1CCCO1)c1ccc(NS(=O)(=O)c2ccc(F)cc2)cc1 (stereo not shown)  14.6%
80. O=C(O)C1Cn2c(nc3c(c2=O)C2(CCCC2)Cc2ccccc2-3)S1 (stereo not shown)  17.3%
81. Cc1ccc(NC(=O)COC(=O)COc2cccc3c2OC(C)(C)C3)c(C)c1  19.8%
82. COc1ccccc1OC[C@H](O)CO  24%

— PMC4336329 (PLoS ONE, 2015)
